For some assays here: Potency and affinity values are given separately. Activity calls are given as the source filed them.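 The calls were made as follows, unless noted: active = primary screen hit whose fluorescence ratio, in both repeats, exceeds the weak agonist control mean by 3 SD; inactive = the rest.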
What was measured:
[1] = tested on: TRPC4 beta (transient receptor potential cation channel C4), mouse; test: TRPC4 cation channel opening, retest – cell-based, Fluo4 calcium, HEK293 TRPC4beta/mu-opioid, duplicates, 10 µM, confirmation (AID 2426;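 active = fluorescence ratio normalized to control raised more than 50% in primary screen plus both repeat runs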); details: Fluo4 calcium fluorescence, at 10 µM; hits give high values
[2] = tested on: transient receptor potential cation channel C4 beta (TRPC4), mouse; test: TRPC4 cation channel opening, second retest – cell-based, second round, Fluo4, HEK293 TRPC4beta/mu-opioid, 1 µM, confirmation (AID 2461;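 active = primary screen active and over 50% activation in each of two duplicate runs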); details: Fluo4 calcium fluorescence, at 1 µM; hits give high values
[3] = tested on: TRPC4 (transient receptor potential cation channel C4 beta), mouse; test: potentiation of DAMGO EC20 TRPC4 response – cell-based, second round, Fluo-4, HEK293 TRPC4beta/mu-opioid, 1 µM, confirmation (AID 2554); details: DAMGO EC20, Fluo-4 calcium flux, at 1 µM; hits give high values
[4] = tested on: TRPC4 beta (transient receptor potential cation channel C4), mouse; test: potentiation of DAMGO EC20 TRPC4 response – cell-based, Fluo-4, HEK293 TRPC4beta/mu-opioid, confirmation (AID 2555;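 active = primary screen hit whose calcium fluorescence ratio, in both repeats, exceeds the weak agonist control mean by 3 SD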); details: DAMGO EC20, Fluo-4 calcium flux, at 10 µM; hits give high values
[5] = target: Short transient receptor potential channel 4 (Mus musculus) (UniProt Q9QUQ5); test: blockers of DAMGO-evoked TRPC4 calcium flux – cell-based, Fluo4, HEK293 TRPC4beta/mu-opioid, confirmation (AID 2636;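 active = calcium signal cut by more than 3 SD below the full-agonist control yet still positive, in both repeats and the earlier primary screen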); details: at 10 µM; hits give high values
Sequence of Short transient receptor potential channel 4 (Mus musculus) (Q9QUQ5 whole entry, looked up): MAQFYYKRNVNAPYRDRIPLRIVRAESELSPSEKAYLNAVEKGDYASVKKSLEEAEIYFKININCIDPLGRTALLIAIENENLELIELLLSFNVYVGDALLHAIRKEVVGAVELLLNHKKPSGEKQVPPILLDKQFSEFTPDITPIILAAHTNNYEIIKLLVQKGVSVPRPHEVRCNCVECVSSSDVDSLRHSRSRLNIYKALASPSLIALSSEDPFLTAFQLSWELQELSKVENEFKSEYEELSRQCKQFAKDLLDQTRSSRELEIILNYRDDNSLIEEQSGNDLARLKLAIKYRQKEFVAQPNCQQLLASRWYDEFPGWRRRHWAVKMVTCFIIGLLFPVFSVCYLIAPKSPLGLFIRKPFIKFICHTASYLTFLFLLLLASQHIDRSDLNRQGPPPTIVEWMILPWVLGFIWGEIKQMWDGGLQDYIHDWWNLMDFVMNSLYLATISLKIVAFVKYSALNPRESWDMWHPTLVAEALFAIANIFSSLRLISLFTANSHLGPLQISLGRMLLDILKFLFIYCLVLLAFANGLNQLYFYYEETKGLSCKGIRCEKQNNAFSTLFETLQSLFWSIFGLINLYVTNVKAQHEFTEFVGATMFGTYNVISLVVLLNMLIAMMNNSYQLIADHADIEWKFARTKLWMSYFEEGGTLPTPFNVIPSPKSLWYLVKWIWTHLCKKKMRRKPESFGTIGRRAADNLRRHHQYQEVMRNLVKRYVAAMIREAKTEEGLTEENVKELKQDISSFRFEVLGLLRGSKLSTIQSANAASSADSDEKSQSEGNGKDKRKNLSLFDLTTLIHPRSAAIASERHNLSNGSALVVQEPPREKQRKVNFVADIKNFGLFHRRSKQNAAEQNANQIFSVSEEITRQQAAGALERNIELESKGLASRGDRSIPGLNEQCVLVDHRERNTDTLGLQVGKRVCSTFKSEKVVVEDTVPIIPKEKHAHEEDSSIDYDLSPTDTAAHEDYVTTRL

[6] = target: Short transient receptor potential channel 4 (Mus musculus) (UniProt Q9QUQ5); test: blockers of DAMGO-evoked TRPC4 calcium flux – cell-based, second round, Fluo4, HEK293 TRPC4beta/mu-opioid, 1 µM, confirmation (AID 2637;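 active = calcium signal ratio cut to more than 3 SD under the fully stimulated control mean yet still positive, in both repeats and the primary screen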;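 as to inhibition: percent of integrated ratio relative to wells lacking test compound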); details: at 1 µM; hits give high values
[7] = target: Short transient receptor potential channel 4 (Mus musculus) (UniProt Q9QUQ5); test: calcium entry via TRPC4 opening agents – cell-based, HEK293 TRPC4/mu-opioid, Fluo-4 calcium, dose response (AID 434937;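 active = primary screen activator hit with a dose response curve and TRPC4 channel activation at any tested dose; inactive = no activation, no dose response, or not a primary hit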)
[8] = target: Short transient receptor potential channel 4 (Mus musculus) (UniProt Q9QUQ5); test: potentiation of DAMGO-evoked TRPC4 calcium signal – cell-based, HEK293 TRPC4/mu-opioid, Fluo-4 calcium, EC20 DAMGO, dose response (AID 434941;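 active = earlier screen potentiator hit that boosts the TRPC4 ion channel at some dose, with a dose response; inactive = no potentiation, no dose response, or not a prior hit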;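 also: calcium entry triggered by an EC20 dose of DAMGO at the co-expressed mu-opioid receptor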)
[9] = target: Short transient receptor potential channel 4 (Mus musculus) (UniProt Q9QUQ5); test: block of DAMGO-driven TRPC4 calcium entry – cell-based, HEK293 TRPC4/mu-opioid, Fluo-4 calcium, dose response (AID 434942;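 active = primary screen inhibitor hit that blocks the TRPC4 channel at some tested dose, yielding a dose curve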)
[10] = target: Short transient receptor potential channel 6 (Mus musculus) (UniProt Q61143); test: TRPC6 blockade by TRPC4 inhibitor hits – cell-based, HEK293, membrane potential dye, duplicate, selectivity assay for TRPC4 inhibitor project, confirmation (AID 434948;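 active = active in primary screen and both duplicates, each dropping signal beyond three positive-control SD with fluorescence still positive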); details: HEK293 TRPC6, membrane potential dye fluorescence, at 10 µM, stimulated with maximal-effect acetylcholine; hits give high values
Sequence of Short transient receptor potential channel 6 (Mus musculus) (Q61143 whole entry, looked up): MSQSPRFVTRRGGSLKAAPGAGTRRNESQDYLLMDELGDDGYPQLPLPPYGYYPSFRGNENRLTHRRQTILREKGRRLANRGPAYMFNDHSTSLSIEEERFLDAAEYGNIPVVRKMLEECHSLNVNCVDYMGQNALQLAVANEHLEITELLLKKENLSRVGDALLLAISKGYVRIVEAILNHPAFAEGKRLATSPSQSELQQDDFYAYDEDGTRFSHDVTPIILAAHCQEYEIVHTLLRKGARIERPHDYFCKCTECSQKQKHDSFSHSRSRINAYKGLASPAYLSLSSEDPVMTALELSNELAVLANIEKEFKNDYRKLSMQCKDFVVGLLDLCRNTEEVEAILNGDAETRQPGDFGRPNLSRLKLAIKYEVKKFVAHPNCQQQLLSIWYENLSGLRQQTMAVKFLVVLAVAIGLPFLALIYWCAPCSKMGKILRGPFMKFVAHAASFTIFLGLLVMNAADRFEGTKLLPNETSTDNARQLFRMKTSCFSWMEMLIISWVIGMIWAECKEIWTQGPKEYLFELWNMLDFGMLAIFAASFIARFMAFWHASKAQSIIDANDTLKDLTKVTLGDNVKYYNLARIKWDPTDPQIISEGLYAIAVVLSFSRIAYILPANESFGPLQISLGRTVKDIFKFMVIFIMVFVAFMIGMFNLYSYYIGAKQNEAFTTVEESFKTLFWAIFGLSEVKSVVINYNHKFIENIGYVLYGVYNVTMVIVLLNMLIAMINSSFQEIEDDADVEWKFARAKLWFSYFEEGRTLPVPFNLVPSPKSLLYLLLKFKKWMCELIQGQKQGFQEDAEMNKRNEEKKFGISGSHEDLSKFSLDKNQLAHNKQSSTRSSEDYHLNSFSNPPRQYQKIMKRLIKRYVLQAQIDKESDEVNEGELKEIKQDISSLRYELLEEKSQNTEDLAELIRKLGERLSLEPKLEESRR

[11] = target: Short transient receptor potential channel 6 (Mus musculus) (UniProt Q61143); test: TRPC6 opening by TRPC4 activator hits – cell-based, HEK293, membrane potential dye, duplicate, selectivity assay for TRPC4 activator project, confirmation (AID 434950;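 active = membrane potential signal rise above negative control mean plus 3 SD in both duplicates, also active in the earlier TRPC4 screen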); details: HEK293 TRPC6, membrane potential fluorescence, at 10 µM; activation: hits give high values; outcome: activation
[12] = target: Short transient receptor potential channel 6 (Mus musculus) (UniProt Q61143); test: positive modulators of mouse TRPC6 channel – HEK293 cells, membrane potential dye, duplicate, selectivity assay for TRPC4 potentiator project, confirmation (AID 434952;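 active = compound raising the membrane signal above positive-control mean plus 3 SD in both repeats, and a primary screen hit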); details: HEK293 TRPC6, membrane potential dye fluorescence, at 10 µM, maximal acetylcholine added after compound; hits give high values
[13] = target: Short transient receptor potential channel 4 (Mus musculus) (UniProt Q9QUQ5); test: calcium flux activators in TRPC4/5HT1a cells, counter-screen for TRPC4 activator project, cell-based, second counter screen, HEK293 TRPC4/5HT1a, Fluo-4 (AID 434977;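 active = calcium signal rise above buffer-control mean plus 5 SD in both duplicates, and also a hit in the primary screen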); details: Fluo-4 calcium flux, at 10 µM; hits give high values
[14] = serotonin-gated TRPC4 signal block – cell-based, second counter screen, HEK293 TRPC4/5HT1a, Fluo-4, counter-screen for TRPC4 inhibitor project, confirmation (AID 434978;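 active = primary screen active whose calcium signal fell more than 3 SD beyond the full-serotonin control mean in both duplicate plates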;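 also: serotonin given first at submaximal then at maximal dose after compound preincubation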); details: Fluo-4 calcium flux, at 10 µM, serotonin added to trigger calcium flux; hits give high values
[15] = tested on: TRPC4 (mouse), co-expressed with 5HT1a in HEK293; test: enhancement of serotonin-evoked TRPC4 response – cell-based, second counter screen, HEK293 TRPC4/5HT1a, Fluo-4, counter-screen for TRPC4 potentiator project, confirmation (AID 434979;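 active = signal rise over 3 SD above mean of control wells given weak agonist, in both repeats and first screen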); details: Fluo-4 calcium flux, at 10 µM, serotonin added at its EC20 dose; hits give high values
[16] = nonspecific calcium rise without TRPC4 – cell-based, HEK293 mu-opioid receptor line, counter-screen for TRPC4 activator project, confirmation (AID 449723;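 active = hit in primary screen, with calcium signal over 5 SD above buffer well mean in both duplicates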;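 also: counter screen cells carry the mu-opioid receptor alone and lack TRPC4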); details: HEK293 mu-opioid cells, Fluo-4 calcium fluorescence, at 10 µM; hits give high values
[17] = nonspecific potentiation of DAMGO calcium response – cell-based, HEK293 mu-opioid receptor line, counter-screen for TRPC4 allosteric potentiator project, confirmation (AID 449724;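 active = calcium signal rise more than 3 SD above the low-dose agonist control mean, in both duplicate plates and the primary screen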); details: HEK293 mu-opioid receptor cells, Fluo-4 calcium flux, at 10 µM, compound added before EC20 DAMGO stimulus; hits give high values

c1ccc(Nc2c3c(nc4ccccc24)CCC3)cc1
inactive: outcome [1] | outcome [2] | outcome [3] | outcome [4] | outcome [5] | outcome [6] | outcome [7] | outcome [8] | outcome [9] | outcome [10] | outcome [11] | outcome [12] | outcome [13] | outcome [14] | outcome [15] | outcome [16] | outcome [17]

CC(=O)N1N=C(c2c(-c3ccccc3)c3cc(C)ccc3[nH]c2=O)CC1c1ccco1 (centres undefined)
inactive: outcome [1] | outcome [2] | outcome [3] | outcome [5] | outcome [6] | outcome [7] | outcome [8] | outcome [9] | outcome [10] | outcome [11] | outcome [13] | outcome [14] | outcome [16] | outcome [17]
active: potentiation [4] 10% | potentiation, percent of control [12] 186% | potentiation [15] 15.5%

COc1ccc(CCN2CCCC(CN(C)C(=O)c3ccoc3)C2)cc1 (centres undefined)
active: potentiation [15] 14.1%
inactive: outcome [1] | outcome [2] | outcome [3] | outcome [4] | outcome [5] | outcome [6] | outcome [7] | outcome [8] | outcome [9] | outcome [10] | outcome [11] | outcome [12] | outcome [13] | outcome [14] | outcome [16] | outcome [17]

CCCCC(=O)Nc1cccc2c1C(=O)N(c1ccccc1)C2=O
inactive: outcome [1] | outcome [2] | outcome [3] | outcome [4] | outcome [5] | outcome [6] | outcome [7] | outcome [8] | outcome [9] | outcome [10] | outcome [11] | outcome [12] | outcome [13] | outcome [14] | outcome [15] | outcome [16] | outcome [17]

Cc1ccc(CNC(=O)CSc2nc(=O)n3ccccc3n2)cc1
inactive: outcome [1] | outcome [2] | outcome [3] | outcome [4] | outcome [5] | outcome [6] | outcome [7] | outcome [8] | outcome [9] | outcome [10] | outcome [11] | outcome [12] | outcome [13] | outcome [14] | outcome [15] | outcome [16] | outcome [17]

C=CCNC(=S)N/N=C/c1ccc(C(C)(C)C)cc1
inactive: outcome [1] | outcome [2] | outcome [3] | outcome [4] | outcome [7] | outcome [8] | outcome [9] | outcome [10] | outcome [11] | outcome [12] | outcome [13] | outcome [14] | outcome [15] | outcome [16] | outcome [17]
active: inhibition [5] 79% | inhibition [6] 41%

c1cnc(N2CCN(c3cnccn3)CC2)nc1
inactive: outcome [1] | outcome [2] | outcome [3] | outcome [4] | outcome [5] | outcome [6] | outcome [7] | outcome [8] | outcome [9] | outcome [10] | outcome [11] | outcome [12] | outcome [13] | outcome [14] | outcome [15] | outcome [16] | outcome [17]

Source: PubChem BioAssay
